The values below come from paper PMC5540273 (PLoS ONE, 2017).

Among the test systems are NEK6; NEK7; NEK9; NLK; PAK1; PAK2; PAK3; PAK4; PAK6; PAK7; PDGFRA; PDGFRB; PDPK1; PFTAIRE2.
What all share (conditions): concentration: 1 μM, replicates: in singlicate; n = 1
Another assay has as its system T1, NIK.
T1 construct: gene MAP3K14

In a further assay the test system is T2, NIM1.
T2 construct: gene MGC42105

The next assay relates to T3, OSR1.
T3 construct: gene OXSR1

The next assay relates to T4, PCTK1.
T4 construct: gene CDK16

The test system of another assay is T5, PCTK2.
T5 construct: gene CDK17

In another assay the test system is T6, PCTK3.
T6 construct: gene CDK18
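Also: KINOMEscan kinase panel screen.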

Consider `Cc1nnc(-c2ccc3ncc(-c4ccc(S(C)=O)cc4)n3c2)o1` (centres unmarked), for which the “%Inh” value was 12% with NEK6; 0% with NEK7; 0% with NEK9; 0% in the assay on NIK; 0% with NIM1; 0% in the assay with NLK. Moreover, the “%Inh” value in the assay with OSR1 is 9%; with PAK1 it was 17%; in the assay on PAK2, 3%; in the assay on PAK3, 0%; with PAK4, 0%; in the assay with PAK6, 0%. The “%Inh” value was determined as 5% in the assay on PAK7; 14% with PCTK1; 0% in the assay with PCTK2; 0% with PCTK3; 42% with PDGFRA; 80% with PDGFRB. The “%Inh” value in the assay with PDPK1 and in the assay with PFTAIRE2 was 0% each time.
On to `O=C(NCCNc1ccnc(Nc2ccc(F)cc2)n1)c1cc2ccccc2s1` [GSK1379874], for which the “%Inh” value in the assay with NEK6 stood at 0%; with NEK7, 0%; in the assay on NEK9 it was 16%; with NIK, 0%; in the assay with NIM1, 33%; with NLK it was 0%. Also, the “%Inh” value with OSR1 is recorded as 12%; with PAK1, 6%; with PAK2, 0%; in the assay with PAK3, 0%; in the assay on PAK4, 0%; with PAK6, 0%. The “%Inh” value in the assay with PAK7 worked out at 0%; in the assay with PCTK1, 0%; in the assay on PCTK2, 0%; with PCTK3, 0%; with PDGFRA, 0%; in the assay on PDGFRB it was 26%. The entries for the “%Inh” value in the assay with PDPK1 and with PFTAIRE2 were 0% and 17%, respectively.
With `c1ccc(-c2n[nH]cc2-c2ccnc3ccccc23)nc1` [GW271431], the “%Inh” value in the assay on NEK6 was 0%; with NEK7 it was 0%; with NEK9, 58%; in the assay with NIK, 4%; in the assay with NIM1, 21%; in the assay on NLK, 58%. Also, the “%Inh” value in the assay on OSR1 was 13%; in the assay with PAK1, 16%; with PAK2, 20%; in the assay with PAK3 it was 6%; with PAK4, 0%; in the assay on PAK6 it was 11%. Further, the “%Inh” value is on record as 8% with PAK7; 0% in the assay with PCTK1; 0% in the assay with PCTK2; 20% with PCTK3; 0% in the assay with PDGFRA; 20% in the assay on PDGFRB. The “%Inh” value with PDPK1 stood at 0%; in the assay on PFTAIRE2, 36%.
As to `COc1cc(Nc2nccc(N3CCC(NC(=O)c4cccc(NC(C)=O)c4)C3)n2)cc(OC)c1OC` (centres unmarked) [GSK1379754], the “%Inh” value in the assay with NEK6 is 37%; in the assay on NEK7, 68%; with NEK9, 49%; in the assay with NIK it was 23%; in the assay with NIM1, 5%; in the assay with NLK it was 0%. For the same compound, the “%Inh” value came out at 6% in the assay with OSR1; 20% in the assay on PAK1; 20% in the assay on PAK2; 26% in the assay with PAK3; 0% in the assay with PAK4; 0% with PAK6. Also, the “%Inh” value is listed as 0% with PAK7; 4% in the assay with PCTK1; 0% with PCTK2; 20% in the assay on PCTK3; 0% in the assay on PDGFRA; 54% in the assay on PDGFRB. Further, the “%Inh” value is listed as 30% in the assay on PDPK1 and 18% in the assay with PFTAIRE2.
As to `Cc1cccc(Cn2ccn3c(=O)cc(N4CCOCC4)nc23)c1` [GSK2297542], the “%Inh” value with NEK6 amounted to 2%; with NEK7 it was 0%; in the assay on NEK9, 15%; in the assay on NIK, 0%; with NIM1, 8%; in the assay with NLK it was 15%. Besides, the “%Inh” value in the assay on OSR1 amounted to 19%; in the assay on PAK1, 18%; in the assay on PAK2, 25%; with PAK3, 3%; in the assay with PAK4 it was 25%; in the assay with PAK6, 53%. Besides, the “%Inh” value in the assay with PAK7 came out at 22%; in the assay with PCTK1, 6%; with PCTK2 it was 16%; in the assay with PCTK3, 19%; in the assay on PDGFRA it was 0%; in the assay with PDGFRB, 40%. Moreover, the entries for the “%Inh” value with PDPK1 and in the assay on PFTAIRE2 were 11% and 27%, respectively.
Consider `Nc1nc(-c2ccc3c(N)n[nH]c3c2)cc(N2CCCC2)n1` [GSK2227430], for which the “%Inh” value in the assay with NEK6 is reported as 0%; with NEK7 it was 0%; with NEK9, 6%; in the assay with NIK, 0%; with NIM1, 0%; with NLK, 0%. For the same compound, the “%Inh” value in the assay on OSR1 is reported as 7%; in the assay with PAK1, 13%; in the assay on PAK2, 12%; with PAK3 it was 0%; with PAK4, 0%; in the assay with PAK6 it was 0%. The “%Inh” value in the assay on PAK7 is on record as 5%; in the assay with PCTK1 it was 0%; in the assay on PCTK2, 0%; with PCTK3, 0%; with PDGFRA, 0%; in the assay with PDGFRB, 18%. Also, the “%Inh” value in the assay on PDPK1 was 67%; in the assay on PFTAIRE2 it was 6%.
Consider `N#Cc1ccc(-c2cc(-c3c[nH]nc3-c3ccccn3)ccn2)cc1` [GW693028], for which the “%Inh” value is listed as 0% in the assay with NEK6; 0% in the assay on NEK7; 0% with NEK9; 18% with NIK; 35% in the assay on NIM1; 16% in the assay with NLK. In addition, the “%Inh” value in the assay with OSR1 is 4%; with PAK1, 8%; in the assay with PAK2 it was 9%; in the assay on PAK3, 0%; in the assay on PAK4 it was 0%; in the assay on PAK6, 0%. The “%Inh” value with PAK7 stood at 11%; with PCTK1 it was 0%; in the assay on PCTK2 it was 0%; in the assay with PCTK3 it was 33%; with PDGFRA it was 0%; with PDGFRB, 7%. The “%Inh” value with PDPK1 and in the assay with PFTAIRE2 was 0% throughout.
Consider `Cl.Nc1ncnc2occ(-c3ccc(NC(=O)Nc4cc(C(F)(F)F)ccc4F)cc3)c12` [SB-707548], for which the “%Inh” value with NEK6 turned out to be 0%; with NEK7 it was 0%; in the assay with NEK9, 76%; in the assay on NIK, 36%; in the assay on NIM1 it was 28%; with NLK, 26%. In addition, the “%Inh” value worked out at 3% in the assay on OSR1; 24% with PAK1; 30% in the assay on PAK2; 15% with PAK3; 9% in the assay on PAK4; 6% in the assay with PAK6. The “%Inh” value in the assay with PAK7 is listed as 26%; in the assay with PCTK1, 11%; in the assay on PCTK2, 80%; in the assay with PCTK3, 67%; in the assay on PDGFRA it was 99.8%; with PDGFRB it was 100%. Besides, the “%Inh” value amounted to 33% with PDPK1 and 68% with PFTAIRE2.
As to `C[C@@H](Oc1cc(-n2cnc3ccc(NC(=O)NC(C)(C)C)cc32)sc1C(N)=O)c1ccccc1Cl` [GSK346294], the “%Inh” value in the assay with NEK6 was 0%; in the assay with NEK7 it was 4%; in the assay with NEK9, 16%; in the assay with NIK, 21%; in the assay with NIM1 it was 19%; in the assay on NLK it was 19%. Moreover, the “%Inh” value worked out at 18% with OSR1; 15% in the assay with PAK1; 14% with PAK2; 15% with PAK3; 0% in the assay with PAK4; 2% in the assay on PAK6. Further, the “%Inh” value in the assay with PAK7 is recorded as 29%; in the assay on PCTK1 it was 0%; with PCTK2 it was 9%; in the assay with PCTK3 it was 14%; in the assay on PDGFRA, 4%; with PDGFRB it was 22%. Also, the “%Inh” value with PDPK1 came to 0%; with PFTAIRE2, 11%.
As for `O=c1cc(N2CCOCC2)nc2n(Cc3cccc(C(F)(F)F)c3)ccn12` [GSK2297543], the “%Inh” value in the assay with NEK6 amounted to 0%; in the assay on NEK7, 0%; in the assay with NEK9, 18%; in the assay with NIK, 25%; in the assay on NIM1, 14%; in the assay with NLK, 32%. For the same compound, the “%Inh” value in the assay with OSR1 stood at 5%; in the assay on PAK1 it was 6%; with PAK2, 14%; in the assay with PAK3, 14%; in the assay on PAK4 it was 0%; with PAK6, 0%. Also, the “%Inh” value in the assay with PAK7 is given as 0%; in the assay with PCTK1 it was 6%; in the assay with PCTK2, 0%; with PCTK3 it was 1%; in the assay on PDGFRA it was 11%; in the assay on PDGFRB, 22%. For the same compound, the “%Inh” value in the assay on PDPK1 worked out at 0%; in the assay on PFTAIRE2 it was 17%.
